Compound activity: PubChem, National Center for Advancing Translational Sciences (NCATS)
HT1080 IDH1KD tx – kills HT-1080 cells with IDH1 knockdown. 360,000 tested, 2% active. Potency, µM (top dose mostly 46.1 µM), without a hit: top-dose activity, negative = toxicity, most hits filed as cytotoxic. HT-1080 IDH1 knockdown viability, ATP luminescence, 48 h;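 note: potency is the fitted concentration of half-maximal effect; 0% = DMSO wells and -100% = cell-free medium wells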
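After a 2 h attachment period, IDH1KD HT-1080 cells took pin-transferred compound for 48 h at 37 °C; ATP-based luminescence after 10 min room-temperature reagent incubation reported viability.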
HT1080NT lethal – kills 2HG-producing HT-1080-NT fibrosarcoma cells; 360,000 tested, 1.6% active; HT-1080-NT fibrosarcoma viability, CellTiter-Glo ATP luminescence, 48 h; Potency, µM (highest dose often 46.1 µM), inactives show top-dose activity, negative = less viability, hits mostly cytotoxic;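 note: NT is the 2HG producing partner of a matched IDH1 knockdown line; potency is the fitted concentration of half-maximal effect; 0% = DMSO-treated cells and -100% = media-only wells without cells; nearly all actives have a fitted effect of over 55% in size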
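Compounds were tested in concentration-response format on HT-1080-NT cells for 48 hours at 37 degrees C. Cell viability came from CellTiter-Glo luminescence; curves were classified by r2, response magnitude and activity.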
12-LOX inh – ALOX12 (human) lipoxygenase inhibition | P18054 | purified 12hLO, xylenol orange hydroperoxide absorbance | Potency, µM (titrated, usually from 108 µM), for inactives: top-dose activity change, negative = inhibition, usual class: inhibitors | 580,000 tested, 1.1% active | AID 1671190; note: potency is the fitted concentration of half-maximal effect
Target sequence (P18054 whole entry, looked up): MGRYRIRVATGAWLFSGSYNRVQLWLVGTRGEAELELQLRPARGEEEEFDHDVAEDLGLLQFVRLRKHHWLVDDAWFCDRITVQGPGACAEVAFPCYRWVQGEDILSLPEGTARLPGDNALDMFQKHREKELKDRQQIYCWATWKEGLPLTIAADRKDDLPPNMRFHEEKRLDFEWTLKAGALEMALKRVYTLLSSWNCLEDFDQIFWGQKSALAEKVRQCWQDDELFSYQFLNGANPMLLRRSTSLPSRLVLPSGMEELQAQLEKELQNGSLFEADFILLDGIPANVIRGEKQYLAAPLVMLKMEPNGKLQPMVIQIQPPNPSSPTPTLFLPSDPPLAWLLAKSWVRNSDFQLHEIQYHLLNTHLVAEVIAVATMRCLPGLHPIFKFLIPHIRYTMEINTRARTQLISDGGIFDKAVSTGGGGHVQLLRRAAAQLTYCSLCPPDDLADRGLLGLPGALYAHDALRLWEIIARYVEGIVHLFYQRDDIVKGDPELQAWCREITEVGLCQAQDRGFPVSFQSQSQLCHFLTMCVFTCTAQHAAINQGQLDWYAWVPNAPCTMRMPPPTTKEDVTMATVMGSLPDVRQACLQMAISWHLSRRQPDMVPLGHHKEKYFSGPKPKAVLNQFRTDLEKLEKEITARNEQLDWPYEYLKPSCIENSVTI
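Hydroperoxide product was detected by ferrous iron/xylenol orange as the 573 to 405 nm absorbance ratio. Arachidonic acid at 40 uM (final) was turned over for 30 min at room temperature by 150 nM human 12hLO, pH 7.0 Hepes buffer, after 15 min compound preincubation.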
TDP1 cell noCPT – qHTS for Inhibitors of human tyrosyl-DNA phosphodiesterase 1 (TDP1): qHTS in cells in absence of CPT | Potency, µM (top dose mostly 46.2 µM), inactives show at the highest dose activity change, negative = growth inhibition, hits mostly inhibitors | 420,000 tested, 15% active | AID 686978, 2013 | DT40 Tdp1-/- hTDP1 cells, no CPT, ATP luminescence, 48 h; note: potency is the fitted concentration of half-maximal effect; nearly all actives have a fitted effect of over 55% in size
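Seeded 400 DT40-hTDP1 cells/well (vehicle DMSO, no 20 nM CPT); pinned compounds; ≥48 hr at 37 °C; CellTiter-Glo luminescence as viability measure.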
TDP1 cell CPT – DT40-hTDP1 cell growth loss with CPT. chicken DT40 Tdp1-/-;hTDP1 cells + 20 nM CPT, ATP luminescence, 48 h. Potency, µM (doses to about 46.2 µM), for the others: at the highest dose activity change, negative = growth inhibition, actives largely listed as inhibitors. 420,000 tested, 12% active. AID 686979; note: potency is the fitted concentration of half-maximal effect; nearly all actives have a fitted effect of over 55% in size
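Chicken DT40 Tdp1-/- cells complemented with human TDP1, 400 cells/well, exposed to compounds plus 20 nM camptothecin for at least 48 h at 37 C; viability read as ATP content by CellTiter-Glo luminescence.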
IL-1B inflam inh – blocks inflammasome-driven IL-1 beta release | THP-1 LPS/ATP IL-1B secretion, AlphaLISA, 16 h; stronger effect = lower value | activity change, % at 57.5 µM | 360,000 tested, 4.7% active | AID 743279; in the data active = activity change below about -50%; inconclusive = mostly about -30% to -49%
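THP-1 cells pretreated 1 hr with compounds (up to 57.5 uM final), then stimulated with LPS (250 ng/mL final) plus ATP (1.25 mM final); secreted IL-1B measured by AlphaLISA after 16 hr, decreased signal indicating inhibition.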
The depositor's hits bear a star; i = inactive; u = inconclusive; x = not tested or not shown; ! = not active in a repeat; [ ] = another dose, or the depositor's remark. This excerpt belongs to a sample that is enriched for hits. Unless noted, calls come from the whole dose curve; as a rule, active = well fitted curve in the direction sought with a large enough effect; inconclusive = small, poorly fitted or top-dose-only effect, or another doubt; inactive = no such curve, though single readings can be large; an effect the other way counts as inactive or inconclusive. Unless noted, % is set by controls: 0 for no effect and ±100 for the full control effect.

SMILES	HT1080 IDH1KD tx	HT1080NT lethal	12-LOX inh	TDP1 cell noCPT	TDP1 cell CPT	IL-1B inflam inh
O=C(CN1CCN(c2ccccc2F)CC1)NCCc1c[nH]c2ccccc12	x	x	12.2%	x	x	x
CCOC(=O)c1c(NC(=O)CSc2nnnn2-c2ccc(OC)cc2)sc(C)c1C	16.3%	0.1%	u	4.11µM*	6.51µM*	-59.5*
CC(C)(C)NC(=O)C(c1ccc(-c2ccccc2)cc1)n1c(=O)c(-c2ccco2)nc2ccccc21 (configuration not stated)	-21.8%	u	39.8µM*	u	u	-25.7
FC(F)(F)c1cccc(-c2cc(C3CCNCC3)[nH]n2)c1	u	16.4µM*	-11.5%	u	u	u
CC1=C(C(=O)Nc2cccc(C(=O)N3CCN(c4cccc(C(F)(F)F)c4)CC3)c2)SCCO1	u	u	-9.3%	25.9µM*	14.6µM*	-60.7*
CC(C)(CN1CCCN(CC(C)(C)C(=O)O)C1=O)C(=O)O	7.7%	7.9%	4.9%	-5.9%	-9.8%	-8.9
COc1ccc(-c2nc3scc(CCNS(=O)(=O)c4ccc(Oc5ccccc5)cc4)n3n2)cc1	x	x	-10.4%	u	-13.3%	x
CCN(CC)CCCN(Cc1cc2cc3c(cc2[nH]c1=O)OCO3)C(=S)Nc1ccccc1	u	-24.9%	-28.4%	u	u	-65.4*
O=C(Cc1ccc(N(Cc2ccccc2)C(=O)c2ccco2)cc1)NCc1ccco1	x	x	9.5%	x	x	x
NCC(c1ccccc1Cl)c1c[nH]c2ccccc12 (configuration not stated)	u	u	-13.0%	13µM*	5.17µM*	u
CC(=O)c1ccc(S(=O)(=O)NCCC(=O)NC2CCN(Cc3ccccc3)CC2)cc1	3.6%	-2.2%	u	u	-13.3%	-87.1*
CCOc1ccc(S(=O)(=O)N2CCCC(C(=O)N3CCOCC3)C2)cc1 (configuration not stated)	0.6%	8.8%	0.0%	-24.7%	-0.4%	15.6
COc1ccc(CN=C2NC(=O)CC(C(=O)Nc3ccc(Cl)cc3)S2)cc1 (configuration not stated)	u	u	-5.2%	13µM*	20.6µM*	-15.8
O=C(Nc1ccc(F)cc1)C(c1cc2ccccc2o1)N1CCN(c2cccc(C(F)(F)F)n2)CC1 (configuration not stated)	17.2%	24.3%	-3.4%	u	u	34.6
COc1ccc(-c2cc3nc(NCCCN(C)C)n(C)c(=O)c3s2)cc1OC	1.8%	-27.9%	-0.3%	u	u	-14.9
COc1ccc(NC(=O)c2c(C(=O)Nc3ccccc3)sc3nc(C)cc(=O)n23)cc1	x	x	-24.3%	-7.3%	-17.8%	x
CCCCN(CCCC)c1nc(-c2ccncc2)nc2ccccc12	14.3%	18.7%	19.1%	23.1µM*	u	0.0
CN(C)c1ccc(Nc2nc(N)c3ccccc3n2)cc1	u	u	u	13µM*	25.9µM*	-96.4*
O=C(/C=C/c1ccccc1)COC(=O)c1ccccc1	u	u	-1.7%	9.2µM*	u	-8.0
Cc1cc(Br)cc(C)c1NC(=O)c1sc2ncn(Cc3cccc(F)c3)c(=O)c2c1C	x	x	u	18.4µM*	16.4µM*	x
CN1CCC(N2CCN(S(=O)(=O)c3cccc(F)c3)CC2)C1=O (configuration not stated)	x	x	34.8%	x	x	x
COc1ncccc1-c1cc(C(=O)NCC2CCOCC2)c2c(c1)ncn2C	x	x	-38.3%[176 µM]	x	x	x
Cc1nc2ccccc2n1/N=C/c1ccc([N+](=O)[O-])o1	10µM*	12.6µM*	-3.3%	2.91µM*	1.84µM*	-97.4*
CC(=O)c1cccc(NC(=O)N2CCCCCC2)c1	3.0%	7.4%	9.6%	-0.8%	5.9%	7.7
CCCNCc1ccc(OCCO)cc1	x	x	4.8%	x	x	x
SMILES	HT1080 IDH1KD tx	HT1080NT lethal	12-LOX inh	TDP1 cell noCPT	TDP1 cell CPT	IL-1B inflam inh
Cc1cc(NC(=O)CSc2nnc(-c3ccccc3F)n2N)no1	2.5%	2.3%	16.1%	4.7%	12.5%	4.8
O=C(c1ccccc1)N1N=C(c2ccc(F)cc2)CC1c1ccc2nccnc2c1 (configuration not stated)	x	x	3.5%	x	x	x
CCCn1c(-c2ccc(OC)cc2)nc2nc3ccccc3nc21	-0.1%	-1.5%	9.8%	20.6µM*	23.1µM*	9.5
Cn1nccc1C(=O)N1CCc2ccc(NC(=O)C3(c4ccccc4)CC3)cc2C1	x	x	-0.3%	x	x	x
CNC[C@@H](Cc1ccccc1)NC[C@@H](CC1CCCCC1)NCCCc1ccccc1	u	u	u	9.2µM*	8.2µM*	-100.9*
CC1C(=O)OC2C(O)C34C5CC(C(C)(C)C)C36C(OC(=O)C6O)OC4(C(=O)O5)C12O (configuration not stated)	x	x	125.0%	-1.4%	-16.9%	x
CC(C#N)CN(C)c1nc(-c2ccncc2)nc2ccccc12 (configuration not stated)	x	x	-5.9%	x	x	x
COC(=O)c1c(C(=O)OC)c(-c2ccc(Cl)cc2)n2c1CS(=O)(=O)C2	-4.7%	-4.6%	-0.3%	20.6µM*	20.6µM*	0.7
CN1CCC(N(C)S(=O)(=O)c2ccc(Cl)cc2)CC1	2.7%	8.0%	-3.7%	18.2%	-0.8%	25.6
COc1ccc(Nc2ccc([N+](=O)[O-])cc2[N+](=O)[O-])cc1	-2.9%	2.8%	0.0%	-21.0%	14.7%	0.0
CC(C)(C)OC(=O)N(CCc1ccccc1)Cc1ccc(OCc2cccc(NC(=O)C3CCC3)c2)cc1	-5.4%	0.9%	12.1%	14.6µM*	20.6µM*	0.0
CCCc1cc(=O)[nH]c(SCc2nc(-c3ccc(OC)cc3)no2)n1	x	x	-21.9%	-28.7%	u	x
CCCOc1ccc(CNC(=O)[C@@]23CCCC[C@H]2N(CCOC)C(=O)CC3)cc1	x	x	30.2%	x	x	x
CCOc1ccc2oc(=O)cc(CN3CCN(Cc4ccc(F)cc4)CC3)c2c1	x	x	u	23.1µM*	16.4µM*	x
CCN1CCN(Cc2ccc(NC(=O)c3cc(NC(=O)c4cncc(-c5cccs5)c4)cc(OC)c3)cc2C(F)(F)F)CC1	18.4µM*	u	u	7.31µM*	16.4µM*	-103.5*!
